Inconclusive results are not listed. Unmarked numbers belong to inactive results. The source made the active and inactive calls. Calls follow the shape of the dose curve; as a rule, active = well fitted curve in the direction sought with a large enough effect; inconclusive = small, poorly fitted or top-dose-only effect, or another doubt; inactive = no such curve, though single readings can be large; an effect the other way counts as inactive or inconclusive. Peptide text beside a SMILES is read from it. * marks the point of attachment. Hexanoyl = CCCCCC(=O)*
test: Viability qHTS for inhibitors of the SERCaMP assay screened against the NCATS CANVASS Library (AID 1347400); conditions: SH-SY5Y SERCaMP cells viability, CellTiter-Glo, 48 h; series mostly up to 92.2 µM; activity change, negative = cytotoxicity: at the top concentration; also: nearly all actives have a fitted effect of over 70% in size; also: potency is read from the fitted curve at half-maximal effect; as to activity change, negative = cytotoxicity: % is scaled to controls: 0 for no effect and ±100 for the full control effect
How it was run: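 Measures loss of viability in SERCaMP reporter SH-SY5Y cells treated for 48 h with compounds; luminescent ATP detection by CellTiter-Glo.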

Structure (SMILES)	activity change, negative = cytotoxicity	Potency
CC(=O)N[C@H](C)c1nc(/C=C/C=C/C(=O)CC2CC(=O)CC[C@]2(C)O)cs1 (some centres not stated)	4.64%	
CN1C(=O)C(=O)N2C(=C[C@]3(c4c[nH]c5ccccc45)c4ccccc4N[C@H]23)C1=O	7.17%	
CN1CC[C@]23c4ccccc4N[C@H]1[C@]21CCN(C)[C@H]3Nc2ccccc21	2.2%	
C/C=C1/C2=CCCN3C(=O)O[C@H]([C@H]1O)[C@H]23	-25.8%	
COc1c(O)cc(O)c2c(=O)cc(-c3ccccc3)oc12	4.89%	
COC1C(C)OC(OCC23C[C@@H]4[C@H](C)CC[C@H]4C4(C=O)CC2C=C(C(C)C)C34C(=O)O)[C@@H](O)[C@H]1O (some centres not stated)	-7.04%	
CN1CC[C@@]2([C@@]34CCN(C)[C@@H]3Nc3ccccc34)c3ccccc3N[C@@H]12	6.89%	
Cc1cc(O)cc2c1C(=O)c1c(O)cc(O)cc1C2=O	10.6%	
C=C(Cl)[C@](Cl)(CBr)CC[C@@H](Br)C(C)(C)Cl	16.2%	
C=C(C)C(=O)O[C@H]1C[C@@]2(C)OC(=CC2=O)/C(C)=C\[C@H]2OC(=O)C(=C)[C@H]12		4.8 µM (active)
C=C[C@]1(C)CC[C@@H]([C@H](C)C(=O)CC=C(C)C)O1	5.11%	
CC[C@@H]1C[C@@]2(CC)OC(=O)[C@@]3(CC)[C@H](CC)[C@@H]1[C@@H]23		6.04 µM (active)
[C-]#[N+][C@@]12C(=O)[C@@H]3[C@@H](O[C@@]4(C(=O)N(C)c5cccc1c54)C3(C)C)C(=O)[C@@]2(C)C=C	12.8%	
COC(=O)c1cccc2oc(-c3cccc4oc(-c5c(C)cccc5O)nc34)nc12	-22.8%	
C[C@@]12CCC[C@@](C)(C(=O)OP(=O)(O)OC[C@H]3O[C@@H](n4cnc5c(N)ncnc54)[C@H](O)[C@@H]3O)[C@H]1C[C@@H](O)[C@@]13C[C@@H](CC[C@@H]21)[C@](C)(O)C3	0.0492%	
CCC(C)=C1OC(=O)[C@H](C)[C@H](O)[C@H](Cc2cccnc2)NC(=O)C(NC(=O)c2ncccc2O)C(C)OC1=O (some centres not stated)	9.05%	
C[C@@]12CCC[C@@](C)(C(=O)O)[C@H]1CC[C@@]13C[C@@H](CC[C@H]12)[C@](C)(O)C3	-1.4%	
O=C1OC(CCO)c2cccc(O)c21 (configuration not stated)	10.1%	
C=C1C[C@]23C=CC(=O)[C@@](C)(CCCC(C)C(=O)N[C@@H](CO)C(=O)O)[C@@H]2C[C@@H]1CC3 (some centres not stated)	10.2%	

Structure (SMILES)	activity change, negative = cytotoxicity	Potency
COc1cc2ccc(=O)oc2c(O)c1O[C@@H]1O[C@H](CO)[C@@H](O)[C@H](O)[C@H]1O	7.29% [at 55.1 µM]	
C/C(=C\[C@@H](C)CC/C=C/CC/C=C/C(=O)O)[C@@H](O)[C@H](C)C(=O)CCCC1CC(=O)NC(=O)C1	-7.01%	
CO[C@@H](C[C@@H](C)[C@@H](O)/C=C/C=C/CNC(=O)C(C)(C)[C@H](O)\C(C)=C/C=C\C=C\Cc1cnco1)[C@]1(O)[C@@H](C)C(=O)N(C)[C@@]12COC2=O	8.13%	
O=C1CC(c2ccc(O)cc2)Oc2cc(O)cc(O)c21 (configuration not stated)	15.8%	
O=C1CC(c2ccc(O)cc2)Oc2cc(O)ccc21 (configuration not stated)	-20.4%	
CN1CC[C@@]23c4ccccc4N[C@@H]1[C@@]21CCN(C)[C@@H]3Nc2ccccc21	3.9%	
C[C@@]12CCC[C@@](C)(C(=O)O)[C@H]1C[C@@H](O)[C@@]13C[C@@H](CC[C@@H]21)[C@](C)(O)C3	9.92%	
O=Cc1ccc2n1C[C@]1(OC2)O[C@H](CO)[C@@H](O)[C@@H]1O	14.9%	
C=C[C@@]1(C)CC[C@@H]([C@H](C)C(C)=O)O1	-9.37%	
C/C=C(/CO)C(=O)O[C@@H]1[C@H](O)[C@@H](C(=O)OC)O[C@@H]2C[C@H]3OC(n4cnc5c(N)ncnc54)[C@H](OC)[C@H]3O[C@@]12O (some centres not stated)	4.3%	
C/C=C/[C@H]1[C@H]2C(=O)c3c(O)c(C)c(O)c(C)c3[C@]1(C(=O)O)C(=O)C=C2C	9.03%	
C[C@@]12C[C@@H](C[C@@H]3C(=O)O[C@@H](c4ccoc4)[C@H](OC(=O)c4ccccc4)[C@@H]31)OC2=O	12.4%	
C=C1CCC2C(C)(C(=O)O)CCC(CC/C(C)=C/C(=O)NC(CCC(N)=O)C(=O)O)[C@@]2(C)C1 (some centres not stated)	4%	
C=C1[C@@]2(C)CC3C4(C)CCC(O)C(C)(C)C4CCC3(C)[C@]1(C(=O)OC)C(=O)C(C)(O)C2=O (some centres not stated)	11.6%	
CC(C)=CCC[C@]1(C)[C@H]2CC(=O)[C@@]3(CO3)[C@@H]1C2	7.81%	
CCCCCC(=O)N[C@@H](CC(C)C)C(=O)N[C@H](C=O)CCC(=O)O (Hexanoyl-Leu-Glu-aldehyde)	-1.82%	
COc1ccc([C@@H]2c3cc4c(cc3C(=O)C(C)C2C)OCO4)cc1OC (some centres not stated)	1.15%	
CC1(C)CC[C@]2(CO)CC[C@]3(C)C(=CCC4[C@@]5(C)CC[C@H](O)C(C)(C)C5CC[C@]43C)C2C1 (some centres not stated)	11.1%	

test: Redox Reaction Profiling qHTS: Assay Interference Panel against the NCATS CANVASS Library (AID 1347401); conditions: resazurin-DTT redox cycling, fluorescence, 15 min; series mostly up to 57.1 µM; activation (redox signal): at the top concentration;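 also: 100% = activation by 2 µM chloranil control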
How it was run: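 Fluorescence read-out (525 nm excitation, 598 nm emission) at time zero and after 15 min in the dark tracked resorufin formation. Mix: 5 uM resazurin, 200 uM DTT, HEPES pH 7.3 buffer with NaCl.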

Structure (SMILES)	activation (redox signal)
CN1CC[C@]23c4ccccc4N[C@H]1[C@]21CCN(C)[C@H]3Nc2ccccc21	-5.09%
C/C=C1/C2=CCCN3C(=O)O[C@H]([C@H]1O)[C@H]23	-5.75%
O=C1CC(c2ccc(O)cc2)Oc2ccccc21 (configuration not stated)	-25.5%
CN1CC[C@@]2([C@@]34CCN(C)[C@@H]3Nc3ccccc34)c3ccccc3N[C@@H]12	-27.1%
COc1ccc(-c2oc3cc(OC)cc(OC)c3c(=O)c2O)cc1	22.4%
C=C(C)C(=O)O[C@H]1C[C@@]2(C)OC(=CC2=O)/C(C)=C\[C@H]2OC(=O)C(=C)[C@H]12	18.6%
C=C[C@]1(C)CC[C@@H]([C@H](C)C(=O)CC=C(C)C)O1	-15.5%
CC[C@@H]1C[C@@]2(CC)OC(=O)[C@@]3(CC)[C@H](CC)[C@@H]1[C@@H]23	-20.4%
[C-]#[N+][C@@]12C(=O)[C@@H]3[C@@H](O[C@@]4(C(=O)N(C)c5cccc1c54)C3(C)C)C(=O)[C@@]2(C)C=C	-23.5%
COC(=O)c1cccc2oc(-c3cccc4oc(-c5c(C)cccc5O)nc34)nc12	-4.1%
CCC(C)=C1OC(=O)[C@H](C)[C@H](O)[C@H](Cc2cccnc2)NC(=O)C(NC(=O)c2ncccc2O)C(C)OC1=O (some centres not stated)	14.1%
C[C@@]12CCC[C@@](C)(C(=O)O)[C@H]1CC[C@@]13C[C@@H](CC[C@H]12)[C@](C)(O)C3	-10.7%
O=C1OC(CCO)c2cccc(O)c21 (configuration not stated)	-13.7%
COc1cc2ccc(=O)oc2c(O)c1O[C@@H]1O[C@H](CO)[C@@H](O)[C@H](O)[C@H]1O	3.53% [at 34.1 µM]
CO[C@@H](C[C@@H](C)[C@@H](O)/C=C/C=C/CNC(=O)C(C)(C)[C@H](O)\C(C)=C/C=C\C=C\Cc1cnco1)[C@]1(O)[C@@H](C)C(=O)N(C)[C@@]12COC2=O	-1.44%
O=C1CC(c2ccc(O)cc2)Oc2cc(O)cc(O)c21 (configuration not stated)	-23.1%
O=C1CC(c2ccc(O)cc2)Oc2cc(O)ccc21 (configuration not stated)	-21.2%
CN1CC[C@@]23c4ccccc4N[C@@H]1[C@@]21CCN(C)[C@@H]3Nc2ccccc21	-10.5%
C[C@@]12CCC[C@@](C)(C(=O)O)[C@H]1C[C@@H](O)[C@@]13C[C@@H](CC[C@@H]21)[C@](C)(O)C3	-13.8%
C=C[C@@]1(C)CC[C@@H]([C@H](C)C(C)=O)O1	-6.76%
C[C@@]12C[C@@H](C[C@@H]3C(=O)O[C@@H](c4ccoc4)[C@H](OC(=O)c4ccccc4)[C@@H]31)OC2=O	-16.5%
C=C1CCC2C(C)(C(=O)O)CCC(CC/C(C)=C/C(=O)NC(CCC(N)=O)C(=O)O)[C@@]2(C)C1 (some centres not stated)	-13.7%
C=C1[C@@]2(C)CC3C4(C)CCC(O)C(C)(C)C4CCC3(C)[C@]1(C(=O)OC)C(=O)C(C)(O)C2=O (some centres not stated)	-11.8%
CC(C)=CCC[C@]1(C)[C@H]2CC(=O)[C@@]3(CO3)[C@@H]1C2	-15.8%
CCCCCC(=O)N[C@@H](CC(C)C)C(=O)N[C@H](C=O)CCC(=O)O (Hexanoyl-Leu-Glu-aldehyde)	-10.6%

Source: PubChem BioAssay (NCATS)
